Experimental data published in PubChem BioAssay (Tox21).
Values joined by “and” are separate entries in the source; they are usually repeats but may differ in a detail not shown here. Equal entries are not always repeated. Inconclusive results are not listed. Where a call stands in place of a potency, no number is given. Where a structure was tested more than once in an assay, its records may differ in their call. Active and inactive are the calls of the source. Unless noted, calls come from the whole dose curve.

Experiments:
[1] = qHTS assay to identify small molecule antagonists of the sonic hedgehog signaling (Shh) pathway (AID 1259369); note: nearly all actives have a fitted effect of over 45% in size; note: potency is the fitted concentration of half-maximal effect
Outline: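 NIH/3T3 stable Gli1-Luc clone, 2,000 cells/well, 4hr settle; cpd + conditioned medium 24hr; Luc reagent 30min RT; luminescence.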

[2] = molecular target: Estrogen receptor beta (Homo sapiens) (UniProt Q92731); experiment: qHTS assay to identify small molecule agonists of the estrogen receptor beta (ER-beta) signaling pathway (AID 1259377; active = well fitted activation curve with a large enough effect in the signal ratio in the repeat runs, not every such curve was filed as active; the % refers to the signal ratio)
Chain of Estrogen receptor beta (Homo sapiens) (Q92731 whole entry, looked up): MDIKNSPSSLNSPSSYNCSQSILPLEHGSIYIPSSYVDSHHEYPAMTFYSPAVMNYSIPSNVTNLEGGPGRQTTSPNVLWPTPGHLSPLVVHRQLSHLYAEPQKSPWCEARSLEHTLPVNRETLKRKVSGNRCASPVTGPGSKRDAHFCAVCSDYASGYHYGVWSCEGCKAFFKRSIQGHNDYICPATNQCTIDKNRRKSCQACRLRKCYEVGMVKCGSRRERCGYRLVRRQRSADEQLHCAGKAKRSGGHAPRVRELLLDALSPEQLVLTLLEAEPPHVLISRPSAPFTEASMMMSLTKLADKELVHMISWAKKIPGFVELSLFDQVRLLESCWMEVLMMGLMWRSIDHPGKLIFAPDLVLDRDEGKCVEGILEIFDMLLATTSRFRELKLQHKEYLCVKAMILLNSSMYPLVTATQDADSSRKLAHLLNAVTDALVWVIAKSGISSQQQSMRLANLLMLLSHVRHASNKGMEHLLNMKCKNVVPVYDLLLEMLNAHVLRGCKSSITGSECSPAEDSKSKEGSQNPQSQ
Outline: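 Ratiometric beta-lactamase FRET read-out came after 2 h substrate loading at room temperature. It followed 16 h compound treatment at 37C of GripTite HEK293T cells carrying a UAS-bla reporter, plated in 2% charcoal-stripped FBS medium.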

[3] = molecular target: Estrogen receptor beta (Homo sapiens) (UniProt Q92731); experiment: qHTS assay to identify small molecule antagonists of the estrogen receptor beta (ER-beta) signaling pathway (AID 1259378; active = well fitted inhibition curve with a large enough effect in the signal ratio in the repeat runs, not every such curve was filed as active; the % refers to the signal ratio; note: potency is the fitted concentration of half-maximal effect)
Outline: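 ER-beta-UAS-bla HEK293T (GripTite) cells in 2% charcoal-stripped FBS medium were preincubated 6 hr at 37C, dosed with compound, then stimulated with 1 nM E2 (final) for 16 hr; beta-lactamase reporter read by B/G FRET fluorescence after 2 hr substrate loading.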

[4] = qHTS assay to identify small molecule agonists of the androgen receptor (AR) signaling pathway in the presence of an antagonist - cell viability counter screen (AID 1259379; active = well fitted curve in the direction sought with a large enough effect in the repeat runs; an effect the other way counts as inactive or inconclusive; note: nearly all actives have a fitted effect of over 25% in size; note: potency is the fitted concentration of half-maximal effect)
Outline: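 MDA-kb2 viability measured by CellTiter-Fluor fluorescence in the same wells as the luciferase signal; nilutamide 3.0uM final; 15-point compound titration; 16 hr at 37C.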

[5] = molecular target: Estrogen receptor (Homo sapiens) (UniProt P03372); experiment: qHTS assay to identify small molecule agonists of the estrogen receptor alpha (ER-alpha) signaling pathway in the presence of an antagonist (AID 1259383); note: nearly all actives have a fitted effect of over 15% in size; note: potency is the fitted concentration of half-maximal effect; for activation: top concentration of the series differs between compounds
Chain of Estrogen receptor (Homo sapiens) (P03372 whole entry, looked up): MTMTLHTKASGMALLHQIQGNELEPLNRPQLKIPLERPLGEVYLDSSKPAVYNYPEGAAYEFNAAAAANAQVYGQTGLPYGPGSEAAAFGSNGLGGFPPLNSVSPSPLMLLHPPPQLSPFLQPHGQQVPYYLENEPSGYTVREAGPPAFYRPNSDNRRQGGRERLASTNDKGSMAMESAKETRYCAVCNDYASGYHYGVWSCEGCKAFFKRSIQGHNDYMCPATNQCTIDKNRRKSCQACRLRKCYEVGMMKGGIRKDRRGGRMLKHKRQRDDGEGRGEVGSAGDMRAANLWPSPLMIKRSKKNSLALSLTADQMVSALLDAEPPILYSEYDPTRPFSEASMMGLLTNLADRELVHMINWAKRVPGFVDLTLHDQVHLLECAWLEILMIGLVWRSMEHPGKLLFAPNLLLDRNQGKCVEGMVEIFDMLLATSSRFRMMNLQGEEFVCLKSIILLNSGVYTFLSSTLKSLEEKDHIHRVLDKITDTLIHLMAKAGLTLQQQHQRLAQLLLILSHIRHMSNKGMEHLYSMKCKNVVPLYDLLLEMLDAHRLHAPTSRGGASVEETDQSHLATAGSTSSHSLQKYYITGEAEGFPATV
Outline: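 Quantitative HTS confirmation: compounds titrated at 15 concentrations onto estrogen-deprived VM7Luc4E2 cells carrying a four-ERE luciferase construct, with ICI-182,780 present at 10.0nM final. Signal is luminescence after 22hr exposure.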

[6] = qHTS assay to identify small molecule agonists or antagonists of the thyroid stimulating hormone receptor (TSHR) signaling pathway - wild type cell line counter screen (AID 1259384)
Outline: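 Wild-type HEK293 cells were plated 18 h at 37 C/5% CO2, pin-dosed with compound plus Ro20-1724 medium, held 30 min at room temperature, then given cAMP-d2 and anti-cAMP-cryptate; fluorescence was read after 1 h. Fifteen concentrations, triplicate.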

[7] = molecular target: Thyrotropin receptor (Homo sapiens) (UniProt P16473); experiment: qHTS assay to identify small molecule antagonists of the thyroid stimulating hormone receptor (TSHR) signaling pathway (AID 1259385); note: nearly all actives have a fitted effect of over 20% in size
Chain of Thyrotropin receptor (Homo sapiens) (P16473 whole entry, looked up): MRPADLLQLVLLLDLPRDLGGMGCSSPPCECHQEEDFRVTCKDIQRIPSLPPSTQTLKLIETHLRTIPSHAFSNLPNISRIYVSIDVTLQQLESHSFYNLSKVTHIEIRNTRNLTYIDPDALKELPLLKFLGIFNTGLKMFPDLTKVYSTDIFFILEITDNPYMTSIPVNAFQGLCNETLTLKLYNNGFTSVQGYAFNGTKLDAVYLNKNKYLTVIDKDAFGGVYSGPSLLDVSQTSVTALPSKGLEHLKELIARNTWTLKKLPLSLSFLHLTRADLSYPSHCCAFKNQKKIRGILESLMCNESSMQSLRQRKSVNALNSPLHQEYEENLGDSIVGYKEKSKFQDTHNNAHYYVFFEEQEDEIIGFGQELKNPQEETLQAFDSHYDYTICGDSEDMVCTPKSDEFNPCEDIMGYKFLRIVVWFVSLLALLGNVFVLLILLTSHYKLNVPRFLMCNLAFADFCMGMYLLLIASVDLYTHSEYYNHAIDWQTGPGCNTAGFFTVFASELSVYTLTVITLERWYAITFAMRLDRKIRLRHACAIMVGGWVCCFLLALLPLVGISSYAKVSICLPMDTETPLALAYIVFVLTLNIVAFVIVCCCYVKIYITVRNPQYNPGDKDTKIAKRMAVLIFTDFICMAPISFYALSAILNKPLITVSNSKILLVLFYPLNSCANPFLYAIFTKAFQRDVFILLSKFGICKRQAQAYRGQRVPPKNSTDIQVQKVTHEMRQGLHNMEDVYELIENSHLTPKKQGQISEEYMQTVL
Outline: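 TSHR-HEK293 cells were plated and held 18 h at 37C/5% CO2, then given compound plus Ro20-1724 and stimulated with TSH at 1.5 ng/mL final. After 30 min at room temperature, cAMP was detected with cAMP-d2/anti-cAMP-cryptate (1 h) by fluorescence.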

[8] = qHTS assay to identify small molecule antagonists of the estrogen receptor beta (ER-beta) signaling pathway - cell viability counter screen (AID 1259382; active = well fitted curve in the direction sought with a large enough effect in the repeat runs; an effect the other way counts as inactive or inconclusive; note: nearly all actives have a fitted effect of over 55% in size; note: potency is the fitted concentration of half-maximal effect)
Outline: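 Readout: luminescence, CellTiter-Glo, same wells as bla assay. System: ER-beta-UAS-bla GripTite HEK293T, 2% charcoal-stripped FBS. Exposure: compounds plus 1nM 17-beta-estradiol, 16 hr, 37C.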

[9] = qHTS assay to identify small molecule agonists of the estrogen receptor beta (ER-beta) signaling pathway - cell viability counter screen (AID 1259380; active = well fitted curve in the direction sought with a large enough effect in the repeat runs; an effect the other way counts as inactive or inconclusive; note: nearly all actives have a fitted effect of over 30% in size; note: potency is the fitted concentration of half-maximal effect)
Outline: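 Measured: luminescence from CellTiter-Glo after 30 min at room temperature, added to wells already read for the LiveBLAzer FRET reporter (2 hr substrate); ER-beta-UAS-bla HEK293T cells had 16 hr compound treatment at 37C, 5% CO2.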

[10] = molecular target: Androgen receptor (Homo sapiens) (UniProt P10275); experiment: qHTS assay to identify small molecule agonists of the androgen receptor (AR) signaling pathway in the presence of an antagonist (AID 1259381); note: nearly all actives have a fitted effect of over 15% in size
Chain of Androgen receptor (Homo sapiens) (P10275 whole entry, looked up): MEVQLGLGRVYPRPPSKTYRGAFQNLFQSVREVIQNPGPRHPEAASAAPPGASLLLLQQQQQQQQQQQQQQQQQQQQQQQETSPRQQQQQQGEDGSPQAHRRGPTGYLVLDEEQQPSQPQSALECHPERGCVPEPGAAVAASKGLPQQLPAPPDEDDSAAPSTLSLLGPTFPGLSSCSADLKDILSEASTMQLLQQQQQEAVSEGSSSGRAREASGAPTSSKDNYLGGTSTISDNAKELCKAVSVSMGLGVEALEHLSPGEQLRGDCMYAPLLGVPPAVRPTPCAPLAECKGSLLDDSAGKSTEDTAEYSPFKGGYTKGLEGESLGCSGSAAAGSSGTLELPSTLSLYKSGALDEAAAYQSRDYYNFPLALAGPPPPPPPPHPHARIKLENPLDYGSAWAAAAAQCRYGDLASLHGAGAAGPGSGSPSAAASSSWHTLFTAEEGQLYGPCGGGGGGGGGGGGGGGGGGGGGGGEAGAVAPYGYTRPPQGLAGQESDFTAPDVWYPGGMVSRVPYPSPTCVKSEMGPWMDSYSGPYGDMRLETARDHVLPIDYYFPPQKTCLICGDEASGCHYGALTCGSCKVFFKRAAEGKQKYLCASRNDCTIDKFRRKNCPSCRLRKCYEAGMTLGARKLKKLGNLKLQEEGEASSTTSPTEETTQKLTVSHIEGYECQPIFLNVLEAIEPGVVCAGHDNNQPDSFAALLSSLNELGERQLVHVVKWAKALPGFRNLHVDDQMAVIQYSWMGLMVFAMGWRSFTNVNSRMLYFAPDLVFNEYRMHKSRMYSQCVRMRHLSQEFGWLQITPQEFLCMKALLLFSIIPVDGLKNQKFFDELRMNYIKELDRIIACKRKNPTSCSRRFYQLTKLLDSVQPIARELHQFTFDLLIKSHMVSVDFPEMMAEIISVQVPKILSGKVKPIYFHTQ
Outline: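 Luminescent ONE-Glo read, 30min at room temperature, follows 16hr compound exposure (15 concentrations) of MDA-kb2 cells at 37C, 0% CO2, with nilutamide added at 3.0uM final.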

SMILES	Potency [1]	Potency [2]	Potency [3]	Potency [4]	Potency [5]	Potency [6]	Potency [7]	Potency [8]	Potency [9]	activity, negative = inhibition [3]	outcome [10]
CC(C)CON=O	inactive	inactive	inactive	inactive	inactive	inactive	inactive	–	–	–	–
NC(=O)CN1CCCC1=O	inactive	inactive	inactive	inactive	–	–	–	inactive	–	–	–
Cc1cc(Cl)ccc1N=CN(C)C	inactive	inactive	inactive	inactive	–	inactive	inactive	–	inactive	–	–
CC(C)(O)C(=O)Nc1ccc([N+](=O)[O-])c(C(F)(F)F)c1	24.8 µM (active) and 22.4 µM (active)	inactive	inactive	–	inactive	–	inactive	inactive	–	–	–
CCNCC	inactive	inactive	inactive	inactive	–	inactive	inactive	inactive	–	–	–
Nc1ccc2ccccc2c1	inactive	–	inactive	inactive	inactive	–	–	inactive	–	–	–
ClC(Cl)(Cl)Br	inactive	inactive	–	inactive	–	–	inactive	inactive	–	-1.76% [at 19 µM] (inactive)	–
CCCCCCCCCCCCCl	inactive	inactive	inactive	inactive	inactive	–	inactive	inactive	–	–	–
CCOP(=O)(OCC)OCC	inactive	inactive	inactive	inactive	–	inactive	inactive	–	–	–	–
[CH3][Sn]([Cl])([Cl])[Cl]	inactive	inactive	inactive	inactive	–	–	inactive	–	–	–	–
Cc1ccc(N=CN(C)C=Nc2ccc(C)cc2C)c(C)c1	54.7 µM (active) and inactive	inactive	inactive	inactive	inactive	–	inactive	inactive	–	–	–
CCC[CH2][Sn]([Cl])([Cl])[CH2]CCC	196 nM (active) and 243 nM (active)	inactive	–	552 nM (active) and 1.09 µM (active)	inactive	–	–	1.39 µM (active) and 1.54 µM (active)	–	–	–
CC(C)Nc1nc(Cl)nc(NC(C)C)n1	768 nM (active)	inactive	inactive	inactive	inactive	inactive	inactive	–	–	–	–
COP(=S)(OC)SCn1nnc2ccccc2c1=O	30 µM (active) and inactive	inactive	–	inactive	inactive	inactive	inactive	–	–	–	inactive
CCCCCCCC[N+](C)(CCCCCCCC)CCCCCCCC	193 nM (active) and 48.6 nM (active) and 306 nM (active)	–	17.2 µM (active)	12.2 µM (active) and 2.73 µM (active) and 24.3 µM (active)	inactive	–	inactive	12.2 µM (active) and 43.3 µM (active) and 24.3 µM (active)	–	–	–
CS(=O)(=O)NC(=O)c1cc(Oc2ccc(C(F)(F)F)cc2Cl)ccc1[N+](=O)[O-]	inactive	inactive	–	inactive	–	–	inactive	–	inactive	–	–
C=C(C)C#N	inactive	inactive	inactive	inactive	inactive	–	inactive	inactive	–	–	–
CC(C)Nc1ccc(Nc2ccccc2)cc1	5430 nM (active)	inactive	–	60.9 µM (active) and 68.6 µM (active)	inactive	–	–	15.3 µM (active) and 27.3 µM (active)	19.3 µM (active) and 27.3 µM (active)	–	–
CCC/C=N/O	inactive	inactive	inactive	inactive	inactive	–	–	–	–	–	–
O=C1CCCO1	inactive	inactive	inactive	inactive	–	inactive	inactive	–	–	–	inactive
CC(C)(c1ccccc1)c1ccc(O)cc1	27.1 µM (active) and 30.6 µM (active)	–	4.82 µM (active) and 7.7 µM (active)	inactive	15.2 µM (active) and 15.4 µM (active)	inactive	inactive	68 µM (active)	60.6 µM (active)	–	–
N#Cc1c(Cl)c(Cl)c(Cl)c(C#N)c1Cl	300 nM (active)	–	3.78 µM (active)	16.9 µM (active) and 24.3 µM (active)	inactive	–	–	9.5 µM (active) and 15.4 µM (active)	–	–	–
N#CC(c1ccccc1)c1ccccc1	inactive	inactive	inactive	inactive	–	–	inactive	–	inactive	–	–
COP(=S)(OC)Oc1ccc(Sc2ccc(OP(=S)(OC)OC)cc2)cc1	68.6 µM (active) and inactive	inactive	inactive	inactive	inactive	–	inactive	–	–	–	inactive
CC(C)(O)C#N	inactive	–	inactive	inactive	–	inactive	inactive	inactive	inactive	–	–
CSc1nc(NC(C)C)nc(NC(C)C)n1	766 nM (active)	inactive	inactive	inactive	inactive	–	–	inactive	–	–	–
S=c1[nH]c2ccccc2[nH]1	inactive	inactive	inactive	inactive	–	inactive	inactive	–	–	–	inactive
CCCCCCCCCC(CC)c1ccc(S(=O)(=O)O)cc1 (stereo unspecified)	inactive	–	–	inactive	–	–	–	–	–	–	–
C=CC(=O)OCC(CC)(COC(=O)C=C)COC(=O)C=C	2.23 µM (active) and 3.06 µM (active)	–	–	62.8 µM (active) and 24.3 µM (active)	inactive	inactive	inactive	31.5 µM (active) and 19.3 µM (active)	62.8 µM (active) and 19.3 µM (active)	–	inactive
[Cl-].[Cl-].[Cl-].[Fe+3]	–	–	–	inactive	–	–	–	inactive	–	–	–
